# Test results reported in the supplement of paper PMC4709259.
# Counter-ions that a name gives are not always drawn. ± gives the standard deviation.
# How the values were obtained:
# Jurkat [1] = test: mean cell size (FSC-A) relative to DMSO control (fraction of control); higher = larger cells; settings: 48 h
# Summary of the method: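 Jurkat cells at 600 cells/µl were incubated for 1 h and then treated for 48h with the Enzo Screen-Well FDA Approved Drug Library v2.0 at 25µM, with DMSO at 0.9% (v/v) final. Compounds that reduced counts below 20% of controls were retested in 10-fold dilutions down to 25nM. Cell count and mean cell size, taken as forward scatter area, were measured by flow cytometry relative to solvent-only controls. Each plate carried 6-12 controls, and values are means of 3 biological replicates.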
# Jurkat [2] = test: cell count relative to DMSO control (fraction of control); higher = more cells (less growth inhibition); settings: 48 h
Compound,mean cell size (Jurkat [1]),cell count (Jurkat [2])
CCCCN1C[C@H](O)[C@@H](O)[C@H](O)[C@H]1CO [Miglustat (N-Butyldeoxynojirimycin·HCl)] (concentration: 25 µM),0.9757 ± 0.0093,0.81 ± 0.045
NCCCC(N)(C(=O)O)C(F)F (stereo not given) [Eflornithine·HCl] (concentration: 25 µM),0.958 ± 0.019,0.985 ± 0.073
CCN(CC)C(=S)SSC(=S)N(CC)CC [Disulfiram] (concentration: 25 µM),0.959 ± 0.051,0.559 ± 0.15
CC(C)(C)C(=O)OCOP(=O)(COCCn1cnc2c(N)ncnc21)OCOC(=O)C(C)(C)C [Adefovir Dipivoxil] (concentration: 25 µM),1.3 ± 0.043,0.23 ± 0.019
CC1=Nc2ccc(Cl)cc2S(=O)(=O)N1 [Diazoxide] (concentration: 25 µM),1.01 ± 0.064,0.916 ± 0.04
CN(C)CCCC1(c2ccc(F)cc2)OCc2cc(C#N)ccc21 (stereo not given) [Citalopram·HBr] (concentration: 25 µM),0.951 ± 0.031,1.15 ± 0.039
CNCCC(Oc1ccc(C(F)(F)F)cc1)c1ccccc1 (stereo not given) [Fluoxetine·HCl] (concentration: 25 µM),0.992 ± 0.039,0.68 ± 0.14
CC(=O)[C@]1(O)Cc2c(O)c3c(c(O)c2[C@@H](O[C@H]2C[C@H](N)[C@H](O)[C@H](C)O2)C1)C(=O)c1ccccc1C3=O [Idarubicin·HCl] (concentration: 25 nM),1.01 ± 0.047,0.622 ± 0.11
CC(C)OC(=O)CCC/C=C\C[C@@H]1[C@@H](/C=C/[C@@H](O)COc2cccc(C(F)(F)F)c2)[C@H](O)C[C@@H]1O [Travoprost] (concentration: 25 µM),0.92 ± 0.022,0.668 ± 0.084
O=C1O[C@H]([C@@H](O)CO)C(O)=C1O [L-Ascorbic Acid] (concentration: 25 µM),1 ± 0.029,0.836 ± 0.068
COC1=CC(=O)C[C@@H](C)[C@]12Oc1c(Cl)c(OC)cc(OC)c1C2=O [Griseofulvin] (concentration: 2.5 µM),0.975 ± 0.02,0.865 ± 0.099
CCN(CC)CCNC(=O)c1c(C)[nH]c(/C=C2\C(=O)Nc3ccc(F)cc32)c1C [Sunitinib Malate] (concentration: 250 nM),0.906 ± 0.031,0.861 ± 0.089
CN[C@H]1CC[C@@H](c2ccc(Cl)c(Cl)c2)c2ccccc21 [Sertraline·HCl] (concentration: 2.5 µM),1.008 ± 0.0063,0.853 ± 0.12
Cn1nnc2c(C(N)=O)ncn2c1=O [Temozolomide] (concentration: 25 µM),0.959 ± 0.052,0.543 ± 0.12
CC(C)(C#N)c1cc(Cn2cncn2)cc(C(C)(C)C#N)c1 [Anastrozole] (concentration: 25 µM),0.98 ± 0.021,0.933 ± 0.054
CCC1(C)CC(=O)NC1=O (stereo not given) [Ethosuximide] (concentration: 25 µM),1.05 ± 0.025,1.08 ± 0.074
CN1CCC[C@@H]1CCO[C@](C)(c1ccccc1)c1ccc(Cl)cc1 [Clemastine Fumarate] (concentration: 25 µM),0.985 ± 0.024,0.24 ± 0.04
Cc1ccc(-c2cc(C(F)(F)F)nn2-c2ccc(S(N)(=O)=O)cc2)cc1 [Celecoxib] (concentration: 25 µM),0.966 ± 0.029,0.514 ± 0.11
CCCC(=O)Nc1ccc(OCC(O)CNC(C)C)c(C(C)=O)c1 (stereo not given) [Acebutolol·HCl] (concentration: 25 µM),1.04 ± 0.041,0.798 ± 0.17
COCCOC(=O)C1=C(C)NC(C)=C(C(=O)OC(C)C)C1c1cccc([N+](=O)[O-])c1 (stereo not given) [Nimodipine] (concentration: 25 µM),0.938 ± 0.027,0.628 ± 0.17
CC(CCc1ccc(O)cc1)NCCc1ccc(O)c(O)c1 (stereo not given) [Dobutamine·HCl] (concentration: 25 µM),0.952 ± 0.042,0.464 ± 0.13
CCCc1nn(C)c2c(=O)[nH]c(-c3cc(S(=O)(=O)N4CCN(C)CC4)ccc3OCC)nc12 [Sildenafil Citrate] (concentration: 25 µM),1.02 ± 0.055,0.719 ± 0.22
O=C(O)c1cc(-c2ccc(F)cc2F)ccc1O [Diflunisal] (concentration: 25 µM),0.989 ± 0.061,0.666 ± 0.13
O=C(O)Cc1ccccc1Nc1c(Cl)cccc1Cl [Diclofenac·Na Salt] (concentration: 25 µM),0.978 ± 0.039,0.725 ± 0.073
CC(C(=O)O)c1ccc(-c2ccccc2)c(F)c1 (stereo not given) [Flurbiprofen] (concentration: 25 µM),0.974 ± 0.032,0.881 ± 0.083
Cc1onc(-c2ccccc2)c1C(=O)N[C@@H]1C(=O)N2[C@@H]1SC(C)(C)[C@@H]2C(=O)O [Oxacillin·Na] (concentration: 25 µM),0.9367 ± 0.005,0.975 ± 0.1
NCCNCCNCCN [Trientine Dihydrochloride] (concentration: 25 µM),0.949 ± 0.04,1.02 ± 0.14
O=C(O)COCCN1CCN(C(c2ccccc2)c2ccc(Cl)cc2)CC1 (stereo not given) [Cetirizine 2HCl] (concentration: 25 µM),0.962 ± 0.032,1.01 ± 0.12

Compound,mean cell size (Jurkat [1]),cell count (Jurkat [2])
NC(=O)Cc1cccc(C(=O)c2ccccc2)c1N [Nepafenac] (concentration: 25 µM),0.934 ± 0.019,0.727 ± 0.025
COc1cc(C(C)=O)ccc1OCCCN1CCC(c2noc3cc(F)ccc23)CC1 [Iloperidone] (concentration: 25 µM),0.954 ± 0.031,0.734 ± 0.088
CN(C)CC(c1ccc(O)cc1)C1(O)CCCCC1 (stereo not given) [Desvenlafaxine Succinate Hydrate] (concentration: 25 µM),0.993 ± 0.027,0.64 ± 0.09
C[C@H](CS)C(=O)N1CCC[C@H]1C(=O)O [Captopril] (concentration: 25 µM),0.951 ± 0.029,1.01 ± 0.099
O=C1CCCC(=O)C1C(=O)c1ccc(C(F)(F)F)cc1[N+](=O)[O-] [Nitisinone] (concentration: 25 µM),0.938 ± 0.017,0.936 ± 0.1
COc1cc2c(cc1OC)C(=O)C(CC1CCN(Cc3ccccc3)CC1)C2 (stereo not given) [Donepezil·HCl] (concentration: 25 µM),1.032 ± 0.0096,0.487 ± 0.13
Nc1nc(N)c2nc(-c3ccccc3)c(N)nc2n1 [Triamterene] (concentration: 25 µM),1.21 ± 0.038,0.398 ± 0.082
Cc1onc(-c2c(Cl)cccc2Cl)c1C(=O)N[C@@H]1C(=O)N2[C@@H]1SC(C)(C)[C@@H]2C(=O)O [Dicloxacillin·Na Salt Monohydrate] (concentration: 25 µM),0.939 ± 0.0097,1.07 ± 0.06
CN1C(CCl)Nc2cc(Cl)c(S(N)(=O)=O)cc2S1(=O)=O (stereo not given) [Methyclothiazide] (concentration: 25 µM),0.982 ± 0.048,0.633 ± 0.17
COC(=O)CCC(=O)CN [Methyl Aminolevulinate·HCl] (concentration: 25 µM),0.99 ± 0.033,0.739 ± 0.074
CCCCC[C@H](O)/C=C/[C@H]1[C@H](O)CC(=O)[C@@H]1CCCCCCC(=O)O [Alprostadil] (concentration: 25 µM),0.872 ± 0.0094,0.73 ± 0.12
Cc1ccc(Nc2nccc(N(C)c3ccc4c(C)n(C)nc4c3)n2)cc1S(N)(=O)=O [Pazopanib·HCl] (concentration: 25 µM),0.9554 ± 0.0092,0.772 ± 0.12
Cc1ccnc2c1NC(=O)c1cccnc1N2C1CC1 [Nevirapine] (concentration: 25 µM),0.924 ± 0.051,0.476 ± 0.11
CC(C)[C@H](N)C(=O)OCCOCn1cnc2c(=O)nc(N)[nH]c21 [Valacyclovir·HCl] (concentration: 25 µM),0.987 ± 0.03,0.332 ± 0.065
C[C@H]1O[C@H](O[C@H]2[C@H](O)[C@@H](O)[C@@H](O[C@@H]([C@H](O)[C@@H](O)C=O)[C@H](O)CO)O[C@@H]2CO)[C@H](O)[C@@H](O)[C@@H]1N[C@H]1C=C(CO)[C@@H](O)[C@H](O)[C@H]1O [Acarbose] (concentration: 25 µM),1.04 ± 0.047,0.877 ± 0.15
O=C1CCc2cc(OCCCCc3nnnn3C3CCCCC3)ccc2N1 [Cilostazol] (concentration: 25 µM),0.98 ± 0.044,0.819 ± 0.12
O=C(c1ccccc1)c1ccc2n1CCC2C(=O)O (stereo not given) [Ketorolac Tromethamine] (concentration: 25 µM),0.907 ± 0.024,0.934 ± 0.038
O=C1NC(=O)C(c2ccccc2)(c2ccccc2)N1 [Phenytoin] (concentration: 25 µM),0.978 ± 0.042,0.74 ± 0.12
NC(=O)N1c2ccccc2C=Cc2ccccc21 [Carbamazepine] (concentration: 25 µM),0.955 ± 0.044,1.14 ± 0.065
CC(=O)CCCCn1c(=O)c2c(ncn2C)n(C)c1=O [Pentoxifylline] (concentration: 25 µM),0.977 ± 0.028,1.09 ± 0.12
Cc1cn([C@@H]2C[C@@H](O)[C@H](CO)O2)c(=O)[nH]c1=O [Telbivudine] (concentration: 25 µM),0.927 ± 0.037,1.04 ± 0.17
CCN(Cc1ccncc1)C(=O)C(CO)c1ccccc1 (stereo not given) [Tropicamide] (concentration: 25 µM),0.973 ± 0.019,0.925 ± 0.05
C[N+](C)(C)C[C@H](O)CC(=O)[O-] [Levocarnitine] (concentration: 25 µM),0.938 ± 0.013,1.01 ± 0.099
C[C@]12CC[C@@H]3c4ccc(O)cc4CC[C@H]3[C@@H]1CC[C@@H]2O [Estradiol] (concentration: 25 µM),0.892 ± 0.026,0.711 ± 0.1
CN(C)CCOc1ccc(/C(=C(/CCCl)c2ccccc2)c2ccccc2)cc1 [Toremifene Base] (concentration: 25 µM),0.9556 ± 0.0078,0.948 ± 0.079
CCCCNc1cc(C(=O)O)cc(S(N)(=O)=O)c1Oc1ccccc1 [Bumetanide] (concentration: 25 µM),0.952 ± 0.015,0.863 ± 0.022
CCC[C@@H]1C[C@@H](C(=O)N[C@@H]([C@H]2O[C@H](SC)[C@H](O)[C@@H](O)[C@H]2O)[C@H](C)Cl)N(C)C1 [Clindamycin·HCl] (concentration: 25 µM),1.07 ± 0.062,0.805 ± 0.14
